Potency data for 38 compounds are collected here from PubChem BioAssay (Tox21).

Inconclusive results are not listed. Entries that show only a call come without a potency. Calls of active or inactive are those of the source. Unless noted, calls follow the shape of the full dose curve.

Sequence of Muscarinic acetylcholine receptor M1 (Homo sapiens) (P11229 whole entry, looked up): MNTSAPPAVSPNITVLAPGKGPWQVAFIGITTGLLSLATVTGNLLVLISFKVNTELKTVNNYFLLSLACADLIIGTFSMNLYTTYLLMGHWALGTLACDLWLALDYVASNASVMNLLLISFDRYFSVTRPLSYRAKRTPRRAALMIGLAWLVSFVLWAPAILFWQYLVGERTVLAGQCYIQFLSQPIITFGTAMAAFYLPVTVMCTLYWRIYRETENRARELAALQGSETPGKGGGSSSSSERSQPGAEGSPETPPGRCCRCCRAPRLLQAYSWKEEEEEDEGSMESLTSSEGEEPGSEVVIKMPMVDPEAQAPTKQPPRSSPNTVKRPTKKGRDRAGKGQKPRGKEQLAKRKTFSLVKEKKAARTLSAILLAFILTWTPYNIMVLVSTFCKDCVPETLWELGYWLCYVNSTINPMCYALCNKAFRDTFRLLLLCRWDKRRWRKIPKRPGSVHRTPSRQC

The first assay deals with Muscarinic acetylcholine receptor M1 (Homo sapiens) (UniProt P11229). Briefly: Cholinergic receptor muscarinic 1 (CHRM1) small molecule antagonists, cell-based qHTS assay (AID 1963588). Also: nearly all actives have a fitted effect of over 40% in size. To be noted: CHRM1-CHO antagonist mode, calcium flux fluorescence; series mostly up to 61.5 µM. The gist of the method:
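CHRM1-CHO calcium-flux assay, antagonist mode. Cells were seeded 18 h, dye-loaded 1 h at 37 C and given compound for 5 min at RT, then acetylcholine was added at 50nM. FDSS fluorescence was read 3 min; 15 concentrations, three runs.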
Regarding `N#Cc1c[nH]cc1-c1cccc2c1OC(F)(F)O2`, the Potency result was “inactive”.
Still for that read-out and setting: under `C=CC(=O)OCC` stands “inactive”; under `CNC(=O)O/N=C(\C)C(C)S(C)(=O)=O` (configuration not stated), “inactive”.

Another assay has the same target. Nature of the assay: Cholinergic receptor muscarinic 1 (CHRM1) small molecule agonists, cell-based qHTS assay (AID 1963589). Also: nearly all actives have a fitted effect of over 35% in size. To be noted: CHRM1-CHO cells, agonist mode, calcium flux fluorescence; series mostly up to 76.8 µM. The essentials:
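Human M1 in stable CHO line; 18 h plating, 1 h dye load 37 C; cpd added (agonist mode); Ca2+ fluorescence kinetic read, 1 s intervals; 15 conc, 3 runs.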
On the technique in general: qHTS replaces the single test concentration by a dilution series.
Regarding `ClCBr`, the Potency entry was “inactive”.
Regarding `C#CC(C)(C)O`, the Potency entry is “inactive”.
With `Brc1cccc(-c2ccccc2)c1`, the Potency result is “inactive”.
With `CCCCOC(=O)c1ccccc1N`, the Potency entry is “inactive”.
On the same count and under the same terms, the same measure for `ClCCCCBr`: “inactive”; for `O=S(=O)(Cl)c1ccccc1`: “inactive”.
With `Nc1ccc([N+](=O)[O-])cc1[N+](=O)[O-]`, the Potency result was “inactive”.
Regarding `ClCCCCCCCl`, the Potency entry was “inactive”.
The same measure, in the same setting: under `CC1(C)COP(Oc2ccccc2)OC1` stands “inactive”; under `CNC(=O)O/N=C(\C)SC`, “inactive”.
On to `O=C1OC(=O)C2C1C1(Cl)C(Cl)=C(Cl)C2(Cl)C1(Cl)Cl` (configuration not stated), for which the Potency entry was “inactive”.
On to `Nc1cc2c3c(c1)C(c1ccccc1)=N[C@@H](NC(=O)c1cccnc1)C(=O)N3CC2`, for which the Potency entry is “inactive”.
On the same count and under the same terms, under `O=C(Nc1ccc(F)cc1F)c1cccnc1Oc1cccc(C(F)(F)F)c1` stands “inactive”; under `CCC1(c2cccc(O)c2)CCCCN(C)C1` (configuration not stated), “inactive”.
`Fc1ccc(C2(Cn3cncn3)OC2c2ccccc2Cl)cc1` (configuration not stated): the Potency entry is “inactive”.
In the case of `Cc1cnc2c(C(=O)O)c(Cl)ccc2c1`, the Potency entry is “inactive”.
On the same count and under the same terms, under `Cc1ccn2nc(S(=O)(=O)Nc3c(F)cccc3F)nc2n1` stands “inactive”; under `CCCCC(CC)COP(=O)(Oc1ccccc1)Oc1ccccc1` (configuration not stated), “inactive”; under `CC(C)(N)Cc1ccc(Cl)cc1`, “inactive”.
On the same count and under the same terms, the same measure for `N#Cc1c2ccccc2cc2ccccc12`: “inactive”.
For `N#Cc1c[nH]cc1-c1cccc2c1OC(F)(F)O2`, the Potency entry was “inactive”.

Tested on in the next assay: not listed separately
Nature of the assay: cAMP Responsive Elements (CRE) small molecule agonists, cell-based qHTS assay (AID 1963590). To be noted: CRE-bla HEK293T, beta-lactamase FRET ratio, 3 h; series mostly up to 92.4 µM. The gist of the method:
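HEK 293T CRE-bla, 2,000 cells/well, 18 h preincubation 37 C/5% CO2; cpds (DMSO) pinned, 3 h; LiveBLAzer B/G FRET substrate, 2 h RT.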
Regarding `ClCBr`, the Potency result was “inactive”.
As to `O=C1CN=C(c2ccccc2)c2cc([N+](=O)[O-])ccc2N1`, the Potency entry was “inactive”.
As for `C#CC(C)(C)O`, the Potency result is “inactive”.
On the same count and under the same terms, under `Brc1cccc(-c2ccccc2)c1` stands “inactive”; under `CC[N+]1(CCOC(=O)C(O)(c2ccccc2)c2ccccc2)CCCCC1`, “inactive”.
For `ClCCCCBr`, the Potency entry is “inactive”.
Turning to `O=S(=O)(Cl)c1ccccc1`, the Potency result is “inactive”.
Same read-out and setting: under `CC(C)CC(N(C)C)C1(c2ccc(Cl)cc2)CCC1` (configuration not stated) stands “inactive”; under `C[N+]1(CCC(C(N)=O)(c2ccccc2)c2ccccc2)CCCCC1`, “inactive”; under `Nc1ccc([N+](=O)[O-])cc1[N+](=O)[O-]`, “inactive”.
The same measure, in the same setting: the same measure for `ClCCCCCCCl`: “inactive”.
In the case of `CCNc1nc(NC(C)C(C)C)nc(SC)n1` (configuration not stated), the Potency entry is “inactive”.
Still for that read-out and setting: under `CC1(C)COP(Oc2ccccc2)OC1` stands “inactive”; under `CNC(=O)O/N=C(\C)SC`, “inactive”.
Still for that read-out and setting: under `C[C@H](N)C(=O)c1ccccc1` stands “inactive”.
The same measure, in the same setting: the same measure for `O=C1OC(=O)C2C1C1(Cl)C(Cl)=C(Cl)C2(Cl)C1(Cl)Cl` (configuration not stated): “inactive”; for `Nc1cc2c3c(c1)C(c1ccccc1)=N[C@@H](NC(=O)c1cccnc1)C(=O)N3CC2`: “inactive”.
As for `CC(C)C(Br)C(=O)NC(N)=O` (configuration not stated), the Potency entry was “inactive”.
For `CCC1(c2cccc(O)c2)CCCCN(C)C1` (configuration not stated), the Potency result is “inactive”.
The same measure, in the same setting: under `Fc1ccc(C2(Cn3cncn3)OC2c2ccccc2Cl)cc1` (configuration not stated) stands “inactive”; under `O=C(O)[C@H](O)[C@@H](O)C(=O)O`, “inactive”.
In the case of `CN1C(=O)COc2c(C(=O)NC3CN4CCC3CC4)cc(Cl)cc21` (configuration not stated), the Potency entry was “inactive”.
On to `COc1c2c(cc3c1OCO3)CCN(C)C2`, for which the Potency result is “inactive”.
On the same count and under the same terms, the same measure for `O=[N+]([O-])c1cc(Cl)c(Cl)cc1Cl`: “inactive”; for `ClC(Cl)C(Cl)(Cl)Cl`: “inactive”; for `c1ccc(Nc2ccc(Nc3ccccc3)cc2)cc1`: “inactive”.
Same read-out and setting: the same measure for `Cc1cnc2c(C(=O)O)c(Cl)ccc2c1`: “inactive”; for `C[C@]12CC[C@@H]3c4ccc(OC(=O)N(CCCl)CCCl)cc4CC[C@H]3[C@@H]1CC[C@@H]2O`: “inactive”; for `CC(C)(N)Cc1ccc(Cl)cc1`: “inactive”.
On the same count and under the same terms, under `C=CC(=O)OCC` stands “inactive”; under `CNC(=O)O/N=C(\C)C(C)S(C)(=O)=O` (configuration not stated), “inactive”; under `Cc1ccc2cc3c(ccc4ccccc43)c3c2c1CC3`, “inactive”.

Tested on in a further assay: not listed separately
Briefly: cAMP Responsive Elements (CRE) small molecule antagonists, cell-based qHTS assay (AID 1963591; active = well fitted inhibition curve with a large enough effect in the signal ratio in the repeat runs, not every such curve was filed as active; the % refers to the signal ratio). To be noted: CRE-bla HEK293T, beta-lactamase FRET ratio; series mostly up to 92.4 µM. The essentials: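 Beta-lactamase reporter read by FRET substrate (LiveBLAzer B/G) after 2 h at room temperature. CRE-bla HEK293T cells had received compound plus 0.25 uM (final) NKH477 for 3 h at 37 °C.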
As to `ClCBr`, the Potency result is “inactive”.
For `O=C1CN=C(c2ccccc2)c2cc([N+](=O)[O-])ccc2N1`, the Potency result is “inactive”.
In the case of `C#CC(C)(C)O`, the Potency result was “inactive”.
Same read-out and setting: the same measure for `Brc1cccc(-c2ccccc2)c1`: “inactive”; for `CC[N+]1(CCOC(=O)C(O)(c2ccccc2)c2ccccc2)CCCCC1`: “inactive”; for `ClCCCCBr`: “inactive”.
On the same count and under the same terms, under `O=S(=O)(Cl)c1ccccc1` stands “inactive”.
The same measure, in the same setting: the same measure for `CC(C)CC(N(C)C)C1(c2ccc(Cl)cc2)CCC1` (configuration not stated): “inactive”; for `C[N+]1(CCC(C(N)=O)(c2ccccc2)c2ccccc2)CCCCC1`: “inactive”.
For `Nc1ccc([N+](=O)[O-])cc1[N+](=O)[O-]`, the Potency result is “inactive”.
Consider `ClCCCCCCCl`, for which the Potency entry is “inactive”.
Take `CNC(=O)O/N=C(\C)SC`: the Potency result is “inactive”.
The same measure, in the same setting: the same measure for `C[C@H](N)C(=O)c1ccccc1`: “inactive”.
The same measure, in the same setting: the same measure for `O=C1OC(=O)C2C1C1(Cl)C(Cl)=C(Cl)C2(Cl)C1(Cl)Cl` (configuration not stated): “inactive”; for `CCC1(c2cccc(O)c2)CCCCN(C)C1` (configuration not stated): “inactive”.
Consider `O=C(O)[C@H](O)[C@@H](O)C(=O)O`, for which the Potency result is “inactive”.
The same measure, in the same setting: under `CN1C(=O)COc2c(C(=O)NC3CN4CCC3CC4)cc(Cl)cc21` (configuration not stated) stands “inactive”; under `O=[N+]([O-])c1cc(Cl)c(Cl)cc1Cl`, “inactive”; under `ClC(Cl)C(Cl)(Cl)Cl`, “inactive”.
The same measure, in the same setting: the same measure for `c1ccc(Nc2ccc(Nc3ccccc3)cc2)cc1`: “inactive”; for `Cc1cnc2c(C(=O)O)c(Cl)ccc2c1`: “inactive”.
As for `Cc1ccn2nc(S(=O)(=O)Nc3c(F)cccc3F)nc2n1`, the Potency entry is “inactive”.
For `C[C@]12CC[C@@H]3c4ccc(OC(=O)N(CCCl)CCCl)cc4CC[C@H]3[C@@H]1CC[C@@H]2O`, the Potency result is “inactive”.
Still for that read-out and setting: under `CC(C)(N)Cc1ccc(Cl)cc1` stands “inactive”; under `CNC(=O)O/N=C(\C)C(C)S(C)(=O)=O` (configuration not stated), “inactive”.
With `Cc1ccc2cc3c(ccc4ccccc43)c3c2c1CC3`, the Potency result was “inactive”.
